Data: the supplement of paper PMC4840960
± gives the standard deviation of the averaged measurements.

Experiments:
[1] = tested on: E18 rat cortical neuron-glia co-culture; test: fiber score / MBP score (myelination specific beyond OL differentiation) (ratio); higher = more myelination-specific MBP alignment; settings: treatment time: 8 days (DIV5-DIV13)
In short: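 Library compounds were applied at 1 or 5 µM in myelination medium, DIV5 to DIV13, to primary E18 rat cortical co-cultures grown at 20,000 cells/well in 96-well plates. After 4 % paraformaldehyde fixation and MBP/Olig2/DAPI immunostaining, four 10X fields per well in duplicate wells were scored. Each value is continuous MBP fiber length per Olig2+ nucleus divided by thresholded MBP area × intensity per Olig2+ nucleus.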

[2] = tested on: E18 rat cortical neuron-glia co-culture; test: myelination (MBP fiber length per Olig2+ nucleus), % of 1 µM DAPT response (DMSO = 0) (% of DAPT); higher = more myelination, active = 50 or more; settings: treatment time: 8 days (DIV5-DIV13)
In short: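 Library compounds at 1 or 5 µM in myelination medium were applied from DIV5 to DIV13 to papain-dissociated E18 rat cortical co-cultures seeded at 20,000 cells/well on poly-d-lysine/laminin 96-well plates. Fixed cells (4 % paraformaldehyde) were immunostained for MBP and Olig2 with DAPI, and four 10X fields were analysed in each duplicate well. Continuous straight MBP fiber length per Olig2+ nucleus was set to 0 for 0.1 % DMSO and to 100 for a 1 µM positive control.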

| SMILES | fiber score / MBP score ([1]; 1 µM) | fiber score / MBP score ([1]; 5 µM) | myelination ([2]; 1 µM) | myelination ([2]; 5 µM) |
| --- | --- | --- | --- | --- |
| NC[C@H](O)c1ccc(O)c(O)c1 [Norepinephrine] | 0.663 | 0.756 | -41.6 (inactive) | -38.4 (inactive) |
| CCOC(=O)[C@H](CCc1ccccc1)N[C@@H](C)C(=O)N1CCC[C@H]1C(=O)O [Enalapril] | 0.732 | 0.734 | -22.3 (inactive) | -27.5 (inactive) |
| Fc1ccc([C@@H]2CCNC[C@H]2COc2ccc3c(c2)OCO3)cc1 [Paroxetine] | 0.8051 ± 0.003 | 1.08 ± 0.16 | -13.8 (inactive) | 3.71 (inactive) |
| C#C[C@]1(OC(C)=O)CC[C@H]2[C@@H]3CCC4=CC(=O)CC[C@@H]4[C@H]3CC[C@@]21C [Norethisterone acetate] | 0.907 | 0.989 | -8.44 (inactive) | -6.86 (inactive) |
| CC(=O)NCCCCCCNC(C)=O [Hexamethylene bisacetamide] | 0.663 | 0.981 | -0.00866 (inactive) | -2.54 (inactive) |
| CNNCc1ccc(C(=O)NC(C)C)cc1 [Procarbazine] | 0.937 | 1.09 | -6.44 (inactive) | -0.797 (inactive) |
| CN1CCCCC1CCN1c2ccccc2Sc2ccc([S+](C)[O-])cc21 (stereo not given) [Mesoridazine] | 0.531 | 0.747 | -39.6 (inactive) | -20.4 (inactive) |
| CO[C@H]1/C=C/O[C@@]2(C)Oc3c(C)c(O)c4c(O)c(c(/C=N/N5CCN(C6CCCC6)CC5)c(O)c4c3C2=O)NC(=O)/C(C)=C\C=C\[C@H](C)[C@H](O)[C@@H](C)[C@@H](O)[C@@H](C)[C@H](OC(C)=O)[C@@H]1C [Rifapentine] | 0.893 ± 0.081 | 1.12 ± 0.52 | 2.99 (inactive) | 21 (inactive) |
| Cc1c(O)cccc1C(=O)N[C@@H](CSc1ccccc1)[C@H](O)CN1C[C@H]2CCCC[C@H]2C[C@H]1C(=O)NC(C)(C)C [Nelfinavir] | 0.779 | 0.634 | -42.1 (inactive) | -44.3 (inactive) |
| CCc1c(C)[nH]c2c1C(=O)C(CN1CCOCC1)CC2 (stereo not given) [Molindone] | 0.619 | 0.498 | -21 (inactive) | -25.8 (inactive) |
| CC[C@@H](CO)NCCN[C@@H](CC)CO [Ethambutol] | 0.781 | 0.753 | -5.28 (inactive) | -6.9 (inactive) |
| O=C(O)c1cccnc1 [Niacin] | 1.05 | 0.998 | 9.03 (inactive) | 7.38 (inactive) |
| C=CC1=C(C(=O)O)N2C(=O)[C@@H](NC(=O)/C(=N\O)c3csc(N)n3)[C@H]2SC1 [Cefdinir] | 0.926 | 0.824 | 1.23 (inactive) | -0.0683 (inactive) |
| NC(=O)N1c2ccccc2CC(=O)c2ccccc21 [Oxcarbazepine] | 1.02 | 1.17 | 3.46 (inactive) | 196 |
| NC(=O)c1cccnc1 [Niacinamide] | 0.96 | 0.901 | -7.93 (inactive) | -4.86 (inactive) |
| CS(N)(=O)=O [Methanesulfonamide] | 0.63 | 0.693 | -10.9 (inactive) | -10.7 (inactive) |
| OCCOCCN1CCN(C2=Nc3ccccc3Sc3ccccc32)CC1 [Quetiapine hemifumarate] | 0.545 | 0.327 | -10 (inactive) | -19.9 (inactive) |
| CC(=O)N1CCN(c2ccc(OCC3COC(Cn4ccnc4)(c4ccc(Cl)cc4Cl)O3)cc2)CC1 (stereo not given) [Ketoconazole] | 0.468 | 0.267 | -0.358 (inactive) | -46.2 (inactive) |
| CN(Cc1cnc2nc(N)nc(N)c2n1)c1ccc(C(=O)N[C@@H](CCC(=O)O)C(=O)O)cc1 [Methotrexate] | 1.06 | 1.53 | -20.4 (inactive) | 195 (active) |
| C[C@]12C=CC(=O)C=C1CC[C@@H]1[C@@H]2[C@@H](O)C[C@@]2(C)[C@H]1CC[C@]2(O)C(=O)COC(=O)CCC(=O)O [Prednisolone hemisuccinate] | 0.88 | 1.08 | 1.93 (inactive) | -1.16 (inactive) |
